Test results: PubChem BioAssay (Tox21)
A number with no mark means an inactive call. The source made the active and inactive calls. The call rests on the fitted dose curve.
On the % scale 0 is the no-effect control and ±100 the full control effect; potency means the concentration at half of the fitted maximal effect.

The molecules below were run against Muscarinic acetylcholine receptor M1 (Homo sapiens) (UniProt P11229) (assay: Cholinergic receptor muscarinic 1 (CHRM1) small molecule agonists, cell-based qHTS assay (AID 1963589; further: nearly all actives have a fitted effect of over 35% in size)). Conditions: CHRM1-CHO cells, agonist mode, calcium flux fluorescence; series mostly up to 76.8 µM; activation: at the top concentration.
Sequence of Muscarinic acetylcholine receptor M1 (Homo sapiens) (P11229 whole entry, looked up): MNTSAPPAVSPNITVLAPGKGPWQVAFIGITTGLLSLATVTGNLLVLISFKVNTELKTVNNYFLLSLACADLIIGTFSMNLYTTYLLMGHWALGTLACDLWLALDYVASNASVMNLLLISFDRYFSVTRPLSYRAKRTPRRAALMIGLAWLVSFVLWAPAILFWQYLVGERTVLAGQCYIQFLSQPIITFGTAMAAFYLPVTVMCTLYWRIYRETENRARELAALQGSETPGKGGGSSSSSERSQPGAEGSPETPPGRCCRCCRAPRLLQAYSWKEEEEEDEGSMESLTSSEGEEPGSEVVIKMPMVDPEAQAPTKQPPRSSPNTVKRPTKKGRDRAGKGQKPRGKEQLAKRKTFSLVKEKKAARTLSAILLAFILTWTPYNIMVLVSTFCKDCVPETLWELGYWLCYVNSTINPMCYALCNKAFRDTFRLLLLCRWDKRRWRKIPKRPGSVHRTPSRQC
Text: National Center for Advancing Translational Sciences [NCATS]
Division of Preclinical Innovation [DPI]
U.S. Environmental Protection Agency [EPA]
National Institutes of Environmental Health Sciences [NIEHS]
National Toxicology Program [NTP]
U.S. Food and Drug Administration [FDA]
The CHRM1 is a muscarinic receptor. This receptor plays a crucial role in learning and memory processes and has long been identified as a promising therapeutic target for the improvement of cognitive decline in Alzheimer's disease (AD). The CHRM1-CHO cell line stably expressing human muscarinic acetylcholine receptor M1 (CHRM1) can be used for screening agonists and antagonists of interactions between CHRM1 and its ligands. The CHRM1-CHO Calcium Flux Assay is a homogeneous fluorescence-based assay for detecting the intracellular calcium level using FDSS kinetic plate reader system.
CHRM1-CHO cells were dispensed at 1000 cells/3uL/well in 1536-well black-clear bottom plates using a Multidrop Dispenser. After the assay plates were incubated at a 37 C/5% CO2 incubator for 18 h, 3 uL of Dye Loading Buffer was transferred to the assay plate by a Flying Reagent Dispenser. The assay plates were incubated at 37 C for 1h. For agonist mode, 23 nL of compounds dissolved in DMSO, positive controls or DMSO only was transferred to the assay plate by a pin tool. […] Each test compound was measured at 15 concentrations in three independent runs.
`CCCCC/C(=C\c1ccccc1)CO` was tested, and the “activation” value was 11.5%. For `Cc1ccc(C)c([N+](=O)[O-])c1`, the “activation” value was -0.248%. In the case of `Oc1c(Cl)cc(Cl)c2cccnc12`, the “activation” value was 3.85% [at 35.3 µM]. `Clc1cccc(-c2cc(Cl)cc(Cl)c2)c1` was tested, and the “activation” value was 0.703%. With `CCCCCCCC1CCC(=O)O1` (stereo not given) the “activation” value was -0.969%. For `O=C1C=CC(=O)N1`, the “activation” value was 2.03%. For `CN(C)CCCN1c2ccccc2CCc2ccccc21`, the Potency was “inactive”. In the case of `CCN(CC)CCNc1ccc(CO)c2sc3ccccc3c(=O)c12`, the “activation” value was -0.18% [at 35.3 µM]. In the case of `Cc1[nH]c(C)c(Cl)c(=O)c1Cl`, the activation was 0.215% [at 15.8 µM]. For `C[C@@H]1CN(c2c(F)c(F)c3c(=O)c(C(=O)O)cn(C4CC4)c3c2F)C[C@H](C)N1`, the activation was -1.01% [at 15.8 µM]. `O=C(NO)c1ccccc1` was tested, and the “activation” value was 0.558%. `CO[Si](C)(OC)OC` was tested, and the “activation” value was 2.78%. In the case of `Cc1c[nH]c(=S)[nH]c1=O`, the “activation” value was -0.0806%. For `OC[C@H]1O[C@@H]2O[C@H]3[C@H](O)[C@@H](O)[C@@H](O[C@H]4[C@H](O)[C@@H](O)[C@@H](O[C@H]5[C@H](O)[C@@H](O)[C@@H](O[C@H]6[C@H](O)[C@@H](O)[C@@H](O[C@H]7[C@H](O)[C@@H](O)[C@@H](O[C@H]8[C@H](O)[C@@H](O)[C@@H](O[C@H]9[C@H](O)[C@@H](O)[C@@H](O[C@H]1[C@H](O)[C@H]2O)O[C@@H]9CO)O[C@@H]8CO)O[C@@H]7CO)O[C@@H]6CO)O[C@@H]5CO)O[C@@H]4CO)O[C@@H]3CO`, the “activation” value was -0.341% [at 35.3 µM]. `Oc1cc2ccccc2c2ccccc12` was tested, and the “activation” value was -0.09%. `NS(=O)(=O)c1ccc(C(=O)O)cc1` was tested, and the “activation” value was 0.409% [at 35.3 µM]. In the case of `COc1cc(Nc2c(C#N)cnc3cc(OCCCN4CCN(C)CC4)c(OC)cc23)c(Cl)cc1Cl`, the “activation” value was -0.209% [at 35.3 µM]. For `Cc1ccc([N+](=O)[O-])cc1Cl`, the “activation” value was -0.104%. In the case of `C=Cc1ccc(S(=O)(=O)O)cc1`, the “activation” value was -0.422%. For `COc1ccc(-c2ccc3cc(C(=O)O)ccc3c2)cc1C12CC3CC(CC(C3)C1)C2`, the “activation” value was 1.63% [at 35.3 µM]. `CCS(=O)(=O)c1ccc(OC)c(C(=O)OC)c1` was tested, and the “activation” value was -0.191% [at 35.3 µM]. With `O=C1OC2(c3ccc(O)cc3Oc3cc(O)ccc32)c2ccc(N=C=S)cc21` the Potency was 22.3 µM (active). In the case of `C=C[Si](OC(C)=O)(OC(C)=O)OC(C)=O`, the “activation” value was 5.56%. With `N=C(N)N` the “activation” value was -0.161% [at 35.3 µM]. In the case of `CC1CN(c2ccccc2)NC1=O` (stereo not given), the “activation” value was 0%. With `CN1CCN(C(=O)C2CCCCC2)CC1` the “activation” value was -0.191% [at 35.3 µM]. With `C=CC(=O)N1CCOCC1` the “activation” value was 0.457%. With `OCCC1CCCCN1` (stereo not given) the “activation” value was -0.596%. For `CC1=C(Br)C(=O)C(Br)=C/C1=C(/c1ccccc1S(=O)(=O)O)c1cc(Br)c(O)c(Br)c1C`, the “activation” value was -0.205% [at 35.3 µM]. In the case of `Cc1cccc(NC(=S)N(C)C)c1`, the “activation” value was -0.689%. With `CCCCCCCCCCCCCCCC(=O)OC/C=C(C)/C=C/C=C(C)/C=C/C1=C(C)CCCC1(C)C` the “activation” value was 0.0618%. `C[Si](C)(C)O[Si](O)(O)O` was tested, and the “activation” value was 0.527%. In the case of `Cc1ccccc1OCC(=O)O`, the “activation” value was -0.396%. With `CCOC(=O)COc1ccc2c(C)c(CCN(CC)CC)c(=O)oc2c1Cl` the “activation” value was -0.371% [at 35.3 µM]. In the case of `CC(C)(Cc1c[nH]c2ccccc12)NCC(O)COc1ccccc1C#N` (stereo not given), the “activation” value was -0.109% [at 35.3 µM]. With `CC1=C(C=O)C(C)(C)CCC1` the “activation” value was 0.009%. For `CCN(CC)c1ccc(N=Nc2ccccc2)cc1`, the “activation” value was 0.386%. With `OC(C#CCN1CCCC1)(c1ccccc1)c1ccccc1` the “activation” value was -0.45% [at 35.3 µM]. `O=C1N=C(O)CN1/N=C/c1ccc(-c2ccc([N+](=O)[O-])cc2)o1` was tested, and the Potency was “inactive”. For `CC(O)(c1ccc(Cl)cc1)c1ccc(Cl)cc1`, the “activation” value was 18.7%.
